Test results as given in paper PMC7862700, “An all-to-all approach to the identification of sequence-specific readers for epigenetic DNA modifications on cytosine”.

target: T1, ELF5 (Homo sapiens, UniProt Q9UKW6-2 1-255); test: DAPPL (digital affinity profiling via proximity ligation, sequencing); 10 mM Tris-HCl pH 7.5, 50 mM NaCl, 1 mM DTT, 4% glycerol, room temperature, 30 min; GST-TFs on glutathione beads, 16-mer random dsDNA library, 0.1% formaldehyde crosslink after washing; high values mean tight binding; details: protein: recombinant; tags: N-terminal GST; dsDNA, one strand shown
T1 sequence: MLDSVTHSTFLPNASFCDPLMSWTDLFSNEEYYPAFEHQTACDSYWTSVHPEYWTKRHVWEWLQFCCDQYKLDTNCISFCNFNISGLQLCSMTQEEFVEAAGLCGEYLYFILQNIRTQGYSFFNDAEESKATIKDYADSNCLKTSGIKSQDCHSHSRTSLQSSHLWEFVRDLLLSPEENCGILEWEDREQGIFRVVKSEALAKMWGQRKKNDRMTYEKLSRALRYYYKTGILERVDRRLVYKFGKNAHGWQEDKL
Procedure, shortened: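 Human transcription factors carrying a GST fusion were produced in yeast, bound to glutathione beads, tagged with DNA barcodes and pooled together with a tag-only sample. Each pool was held with 200 nmole of a random double-stranded 16-mer DNA library in Tris/NaCl/DTT/glycerol buffer for 30 min at room temperature, then washed, crosslinked in 0.1% formaldehyde, proximity-ligated with BsaI/T4 ligase (1 h, 37 °C), PCR-amplified and sequenced on an Illumina NextSeq500. Binding signal is the read frequency of each hexamer for a given factor divided by its frequency in the tag-only sample.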

Row | Sequence | binding signal
1 | GGAAGG | 1 fold enrichment (6-mer frequency, TF over GST control)
2 | AGCAGG | 1.02 fold enrichment (6-mer frequency, TF over GST control)
3 | GAGGAA | 1.11 fold enrichment (6-mer frequency, TF over GST control)
4 | GGGATG | 1.01 fold enrichment (6-mer frequency, TF over GST control)
5 | GGGAAG | 1.24 fold enrichment (6-mer frequency, TF over GST control)
6 | CAAGGA | 1.03 fold enrichment (6-mer frequency, TF over GST control)
7 | AGTAGT | 1.07 fold enrichment (6-mer frequency, TF over GST control)
8 | CGGGAA | 1.06 fold enrichment (6-mer frequency, TF over GST control)
9 | TCCAGG | 1.01 fold enrichment (6-mer frequency, TF over GST control)
